# According to paper PMC7862700, “An all-to-all approach to the identification of sequence-specific readers for epigenetic DNA modifications on cytosine”:
# Columns and labels:
# Assay in all cases: DAPPL (digital affinity profiling via proximity ligation, sequencing); 10 mM Tris-HCl pH 7.5, 50 mM NaCl, 1 mM DTT, 4% glycerol, room temperature, 30 min; GST-TFs on glutathione beads, 16-mer random dsDNA library, 0.1% formaldehyde crosslink after washing; high values mean tight binding
# [1] = molecular target: T1, FLI1 (Homo sapiens, UniProt Q01543 1-452); settings: protein: recombinant; tags: N-terminal GST; dsDNA, one strand shown
# T1 sequence: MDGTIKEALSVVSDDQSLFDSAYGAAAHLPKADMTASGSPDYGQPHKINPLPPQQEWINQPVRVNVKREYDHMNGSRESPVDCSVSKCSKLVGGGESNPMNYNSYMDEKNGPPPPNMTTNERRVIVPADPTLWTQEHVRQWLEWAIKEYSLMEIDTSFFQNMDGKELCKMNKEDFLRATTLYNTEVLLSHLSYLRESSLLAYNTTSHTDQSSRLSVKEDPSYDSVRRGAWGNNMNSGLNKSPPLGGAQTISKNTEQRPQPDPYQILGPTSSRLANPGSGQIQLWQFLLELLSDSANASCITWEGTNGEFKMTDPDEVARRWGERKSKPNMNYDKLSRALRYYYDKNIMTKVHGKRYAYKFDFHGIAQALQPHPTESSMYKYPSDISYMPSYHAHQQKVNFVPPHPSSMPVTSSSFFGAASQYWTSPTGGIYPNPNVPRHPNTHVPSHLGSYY
# Summary of the method: (§1)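 GST fusions of human transcription factors were expressed in yeast and captured with glutathione beads. Once given DNA barcodes and pooled alongside a tag-only sample, they were incubated for 30 min at room temperature with 200 nmole of a random double-stranded 16-mer DNA library in Tris/NaCl/DTT/glycerol buffer, then washed, crosslinked (0.1% formaldehyde), proximity-ligated, PCR-amplified and sequenced on an Illumina NextSeq500. The binding signal of each hexamer is its read frequency for a factor divided by its frequency for the tag-only sample.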
# [2] = molecular target: T2, ELK1 (Homo sapiens, UniProt P19419 1-428); settings: protein: recombinant; tags: N-terminal GST; dsDNA, one strand shown
# T2 sequence: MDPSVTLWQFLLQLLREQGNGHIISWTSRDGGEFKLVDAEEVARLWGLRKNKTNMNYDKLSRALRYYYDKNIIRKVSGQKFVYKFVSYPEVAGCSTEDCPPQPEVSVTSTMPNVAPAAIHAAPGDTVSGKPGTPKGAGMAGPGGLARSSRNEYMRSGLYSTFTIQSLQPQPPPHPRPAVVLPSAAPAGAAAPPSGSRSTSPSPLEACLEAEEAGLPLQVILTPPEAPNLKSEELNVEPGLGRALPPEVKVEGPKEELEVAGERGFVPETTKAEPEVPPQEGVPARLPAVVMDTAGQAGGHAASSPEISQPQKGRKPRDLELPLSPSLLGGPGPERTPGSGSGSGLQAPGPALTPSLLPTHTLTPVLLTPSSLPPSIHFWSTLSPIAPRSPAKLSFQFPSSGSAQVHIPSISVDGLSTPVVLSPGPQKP
# Summary of the method: as §1
# [3] = molecular target: T3, GABPA (Homo sapiens, UniProt Q06546 1-454); settings: protein: recombinant; tags: N-terminal GST; dsDNA, one strand shown
# T3 sequence: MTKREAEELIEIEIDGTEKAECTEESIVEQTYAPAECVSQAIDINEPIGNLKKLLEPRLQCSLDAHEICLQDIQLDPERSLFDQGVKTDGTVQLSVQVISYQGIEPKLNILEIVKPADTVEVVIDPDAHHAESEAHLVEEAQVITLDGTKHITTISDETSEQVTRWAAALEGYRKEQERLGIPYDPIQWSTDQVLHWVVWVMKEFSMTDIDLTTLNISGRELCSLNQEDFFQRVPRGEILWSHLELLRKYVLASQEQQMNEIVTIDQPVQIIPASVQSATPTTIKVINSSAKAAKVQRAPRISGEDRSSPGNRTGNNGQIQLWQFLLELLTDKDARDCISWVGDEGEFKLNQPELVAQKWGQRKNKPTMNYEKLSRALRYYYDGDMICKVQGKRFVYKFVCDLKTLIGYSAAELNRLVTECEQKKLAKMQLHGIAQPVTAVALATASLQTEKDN
# Summary of the method: as §1
# [4] = molecular target: T4, ERG (Homo sapiens, UniProt P11308 1-479); settings: protein: recombinant; tags: N-terminal GST; dsDNA, one strand shown
# T4 sequence: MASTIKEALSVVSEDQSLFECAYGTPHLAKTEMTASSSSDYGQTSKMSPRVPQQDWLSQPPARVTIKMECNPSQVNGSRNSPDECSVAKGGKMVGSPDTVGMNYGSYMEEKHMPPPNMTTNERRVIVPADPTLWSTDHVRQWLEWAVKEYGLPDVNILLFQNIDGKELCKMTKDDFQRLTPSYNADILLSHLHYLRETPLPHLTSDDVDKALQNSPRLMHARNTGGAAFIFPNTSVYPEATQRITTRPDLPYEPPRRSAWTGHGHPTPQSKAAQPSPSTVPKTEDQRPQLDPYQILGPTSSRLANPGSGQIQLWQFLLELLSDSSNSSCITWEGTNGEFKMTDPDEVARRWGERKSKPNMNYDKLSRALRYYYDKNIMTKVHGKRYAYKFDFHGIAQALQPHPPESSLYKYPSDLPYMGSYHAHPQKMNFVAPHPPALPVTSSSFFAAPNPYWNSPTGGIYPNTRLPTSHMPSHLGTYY
# Summary of the method: as §1
# [5] = molecular target: ELF1 (Homo sapiens, UniProt P32519 1-619); settings: protein: recombinant; tags: N-terminal GST; dsDNA, one strand shown
# Summary of the method: as §1
# [6] = molecular target: T5, EHF (Homo sapiens, UniProt Q9NZC4 1-300); settings: protein: recombinant; tags: N-terminal GST; dsDNA, one strand shown
# T5 sequence: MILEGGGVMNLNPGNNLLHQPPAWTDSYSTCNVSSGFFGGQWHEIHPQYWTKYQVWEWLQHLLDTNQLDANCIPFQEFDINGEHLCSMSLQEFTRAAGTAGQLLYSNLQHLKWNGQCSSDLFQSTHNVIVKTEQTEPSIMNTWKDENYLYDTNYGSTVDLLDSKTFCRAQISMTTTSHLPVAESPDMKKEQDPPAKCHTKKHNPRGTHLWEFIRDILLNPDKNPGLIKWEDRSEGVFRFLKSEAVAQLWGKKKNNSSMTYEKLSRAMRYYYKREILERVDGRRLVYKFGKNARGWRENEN
# Summary of the method: as §1
# [7] = molecular target: SPI1 (Homo sapiens, UniProt P17947 1-270); settings: protein: recombinant; tags: N-terminal GST; dsDNA, one strand shown
# Summary of the method: as §1
# [8] = molecular target: SPIB (Homo sapiens, UniProt Q01892 1-262); settings: protein: recombinant; tags: N-terminal GST; dsDNA, one strand shown
# Summary of the method: as §1
# [9] = molecular target: T6, ELK3 (Homo sapiens, UniProt P41970 1-407); settings: protein: recombinant; tags: N-terminal GST; dsDNA, one strand shown
# T6 sequence: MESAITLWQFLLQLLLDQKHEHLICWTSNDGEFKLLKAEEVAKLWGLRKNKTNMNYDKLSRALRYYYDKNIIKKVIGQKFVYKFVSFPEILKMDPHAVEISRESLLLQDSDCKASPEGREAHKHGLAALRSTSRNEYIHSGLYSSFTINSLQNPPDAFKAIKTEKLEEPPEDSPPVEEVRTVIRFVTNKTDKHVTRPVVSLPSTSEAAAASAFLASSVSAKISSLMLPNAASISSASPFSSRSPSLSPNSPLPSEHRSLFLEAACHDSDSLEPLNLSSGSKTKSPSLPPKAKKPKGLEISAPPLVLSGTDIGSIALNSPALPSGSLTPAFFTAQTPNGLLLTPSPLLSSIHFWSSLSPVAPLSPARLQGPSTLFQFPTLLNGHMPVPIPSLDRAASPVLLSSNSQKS
# Summary of the method: as §1
# [10] = molecular target: T7, FEV (Homo sapiens, UniProt Q99581 1-238); settings: protein: recombinant; tags: N-terminal GST; dsDNA, one strand shown
# T7 sequence: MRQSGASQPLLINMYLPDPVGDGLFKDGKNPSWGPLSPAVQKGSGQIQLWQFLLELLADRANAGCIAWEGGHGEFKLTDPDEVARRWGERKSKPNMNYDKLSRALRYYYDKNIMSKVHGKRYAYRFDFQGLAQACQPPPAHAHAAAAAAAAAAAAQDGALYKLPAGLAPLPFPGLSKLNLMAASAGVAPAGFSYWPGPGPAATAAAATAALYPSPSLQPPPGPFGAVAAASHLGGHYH
# Summary of the method: as §1
# [11] = molecular target: ETV5 (Homo sapiens, UniProt P41161 1-510); settings: protein: recombinant; tags: N-terminal GST; dsDNA, one strand shown
# Summary of the method: as §1
# [12] = molecular target: HSF1 (Homo sapiens, UniProt Q00613 1-529); settings: protein: recombinant; tags: N-terminal GST; chain copies: 3; dsDNA, one strand shown
# Summary of the method: as §1
# [13] = molecular target: T8, SPIC (Homo sapiens, UniProt Q8N5J4 1-248); settings: protein: recombinant; tags: N-terminal GST; dsDNA, one strand shown
# T8 sequence: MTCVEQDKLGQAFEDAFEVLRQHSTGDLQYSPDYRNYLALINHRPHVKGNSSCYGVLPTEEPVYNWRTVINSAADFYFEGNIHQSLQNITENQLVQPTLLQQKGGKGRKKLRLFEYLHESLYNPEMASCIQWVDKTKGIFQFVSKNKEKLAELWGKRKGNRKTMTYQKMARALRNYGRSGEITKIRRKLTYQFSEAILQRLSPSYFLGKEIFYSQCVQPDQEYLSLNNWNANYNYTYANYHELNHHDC
# Summary of the method: as §1
# [14] = molecular target: ELF4 (Homo sapiens, UniProt Q99607 1-663); settings: protein: recombinant; tags: N-terminal GST; dsDNA, one strand shown
# Summary of the method: as §1
# [15] = molecular target: T9, ELK4 (Homo sapiens, UniProt P28324-2 1-405); settings: protein: recombinant; tags: N-terminal GST; dsDNA, one strand shown
# T9 sequence: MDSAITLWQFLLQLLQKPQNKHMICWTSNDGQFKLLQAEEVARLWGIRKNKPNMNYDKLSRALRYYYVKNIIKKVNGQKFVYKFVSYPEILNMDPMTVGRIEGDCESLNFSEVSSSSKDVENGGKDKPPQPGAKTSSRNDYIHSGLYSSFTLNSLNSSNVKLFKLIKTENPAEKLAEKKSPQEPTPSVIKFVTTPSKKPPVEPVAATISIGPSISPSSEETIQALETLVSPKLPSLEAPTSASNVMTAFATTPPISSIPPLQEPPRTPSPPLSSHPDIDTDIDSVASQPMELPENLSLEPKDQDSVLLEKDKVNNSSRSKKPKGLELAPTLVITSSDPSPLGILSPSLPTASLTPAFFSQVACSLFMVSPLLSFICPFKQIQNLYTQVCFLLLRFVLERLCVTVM
# Summary of the method: as §1
# [16] = molecular target: T10, ETV2 (Homo sapiens, UniProt O00321 1-342); settings: protein: recombinant; tags: N-terminal GST; dsDNA, one strand shown
# T10 sequence: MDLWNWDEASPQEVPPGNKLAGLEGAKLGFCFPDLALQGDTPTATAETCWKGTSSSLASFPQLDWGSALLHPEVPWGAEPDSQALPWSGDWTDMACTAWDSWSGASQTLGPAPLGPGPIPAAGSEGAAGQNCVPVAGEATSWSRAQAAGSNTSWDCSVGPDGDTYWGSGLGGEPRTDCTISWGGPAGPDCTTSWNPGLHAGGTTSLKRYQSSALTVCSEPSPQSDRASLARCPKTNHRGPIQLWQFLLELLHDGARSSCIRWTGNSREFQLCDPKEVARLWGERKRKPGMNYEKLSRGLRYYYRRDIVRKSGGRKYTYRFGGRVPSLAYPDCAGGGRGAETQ
# Summary of the method: as §1
# [17] = molecular target: T11, ELF3 (Homo sapiens, UniProt P78545 1-371); settings: protein: recombinant; tags: N-terminal GST; dsDNA, one strand shown
# T11 sequence: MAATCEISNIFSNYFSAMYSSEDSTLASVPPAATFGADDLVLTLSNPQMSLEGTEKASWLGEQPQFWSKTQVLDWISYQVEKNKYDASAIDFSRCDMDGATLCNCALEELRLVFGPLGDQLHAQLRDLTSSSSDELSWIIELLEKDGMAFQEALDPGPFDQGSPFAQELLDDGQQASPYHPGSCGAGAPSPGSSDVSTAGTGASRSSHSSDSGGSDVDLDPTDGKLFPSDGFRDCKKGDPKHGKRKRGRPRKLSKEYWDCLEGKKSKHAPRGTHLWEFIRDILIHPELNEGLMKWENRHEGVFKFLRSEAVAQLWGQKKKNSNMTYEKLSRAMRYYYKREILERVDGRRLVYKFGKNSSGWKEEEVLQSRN
# Summary of the method: as §1
# [18] = molecular target: CRX (Homo sapiens, UniProt O43186 1-299); settings: protein: recombinant; tags: N-terminal GST; dsDNA, one strand shown
# Summary of the method: as §1
# [19] = molecular target: ETV1 (Homo sapiens, UniProt P50549 1-477); settings: protein: recombinant; tags: N-terminal GST; dsDNA, one strand shown
# Summary of the method: as §1
# Sequence of CRX (O43186 whole entry): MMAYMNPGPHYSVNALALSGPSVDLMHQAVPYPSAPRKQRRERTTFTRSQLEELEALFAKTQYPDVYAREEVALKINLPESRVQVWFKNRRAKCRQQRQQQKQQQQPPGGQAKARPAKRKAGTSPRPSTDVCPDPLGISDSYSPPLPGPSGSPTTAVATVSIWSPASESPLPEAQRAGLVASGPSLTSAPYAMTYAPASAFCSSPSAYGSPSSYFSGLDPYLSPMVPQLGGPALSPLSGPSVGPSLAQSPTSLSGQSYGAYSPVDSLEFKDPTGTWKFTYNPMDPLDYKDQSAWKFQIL
# Sequence of HSF1 (Q00613 whole entry): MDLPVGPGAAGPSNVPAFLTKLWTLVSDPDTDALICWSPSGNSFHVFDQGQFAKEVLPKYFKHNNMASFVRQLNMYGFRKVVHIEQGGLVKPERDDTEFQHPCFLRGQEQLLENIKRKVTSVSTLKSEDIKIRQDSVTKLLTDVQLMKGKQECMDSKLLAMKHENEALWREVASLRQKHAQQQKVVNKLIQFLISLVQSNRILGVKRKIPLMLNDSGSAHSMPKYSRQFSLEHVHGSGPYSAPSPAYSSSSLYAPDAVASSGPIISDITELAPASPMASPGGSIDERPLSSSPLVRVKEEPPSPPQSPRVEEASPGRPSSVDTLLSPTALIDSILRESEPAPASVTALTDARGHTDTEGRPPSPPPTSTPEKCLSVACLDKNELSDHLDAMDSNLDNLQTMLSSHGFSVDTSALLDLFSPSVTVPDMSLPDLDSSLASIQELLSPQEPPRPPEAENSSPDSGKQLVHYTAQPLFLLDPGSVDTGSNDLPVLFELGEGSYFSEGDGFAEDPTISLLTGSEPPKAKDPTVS
# Sequence of ELF4 (Q99607 whole entry): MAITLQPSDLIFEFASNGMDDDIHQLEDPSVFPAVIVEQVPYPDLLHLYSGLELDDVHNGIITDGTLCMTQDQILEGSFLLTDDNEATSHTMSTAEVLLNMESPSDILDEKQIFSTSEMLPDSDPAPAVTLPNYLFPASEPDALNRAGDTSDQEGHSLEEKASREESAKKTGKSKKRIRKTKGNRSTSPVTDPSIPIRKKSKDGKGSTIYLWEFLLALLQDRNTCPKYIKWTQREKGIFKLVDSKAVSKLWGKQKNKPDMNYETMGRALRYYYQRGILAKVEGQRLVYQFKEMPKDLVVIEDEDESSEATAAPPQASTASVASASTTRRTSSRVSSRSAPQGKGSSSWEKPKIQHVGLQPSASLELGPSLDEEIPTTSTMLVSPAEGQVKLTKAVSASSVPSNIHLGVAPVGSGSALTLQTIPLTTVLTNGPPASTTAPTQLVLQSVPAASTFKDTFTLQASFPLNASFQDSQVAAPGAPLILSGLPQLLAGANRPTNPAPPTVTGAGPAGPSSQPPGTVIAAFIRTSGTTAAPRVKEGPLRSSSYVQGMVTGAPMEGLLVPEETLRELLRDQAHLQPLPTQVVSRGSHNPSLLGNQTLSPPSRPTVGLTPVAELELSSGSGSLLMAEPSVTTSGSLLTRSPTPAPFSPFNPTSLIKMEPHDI
# Sequence of SPIB (Q01892 whole entry): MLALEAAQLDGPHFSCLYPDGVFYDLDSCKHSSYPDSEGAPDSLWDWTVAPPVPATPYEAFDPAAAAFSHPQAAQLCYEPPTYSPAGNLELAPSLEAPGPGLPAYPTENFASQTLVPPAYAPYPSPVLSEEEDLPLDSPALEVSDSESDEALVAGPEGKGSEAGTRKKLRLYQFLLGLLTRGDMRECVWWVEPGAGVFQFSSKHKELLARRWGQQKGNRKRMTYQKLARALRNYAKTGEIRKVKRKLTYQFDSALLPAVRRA
# Sequence of ETV1 (P50549 whole entry): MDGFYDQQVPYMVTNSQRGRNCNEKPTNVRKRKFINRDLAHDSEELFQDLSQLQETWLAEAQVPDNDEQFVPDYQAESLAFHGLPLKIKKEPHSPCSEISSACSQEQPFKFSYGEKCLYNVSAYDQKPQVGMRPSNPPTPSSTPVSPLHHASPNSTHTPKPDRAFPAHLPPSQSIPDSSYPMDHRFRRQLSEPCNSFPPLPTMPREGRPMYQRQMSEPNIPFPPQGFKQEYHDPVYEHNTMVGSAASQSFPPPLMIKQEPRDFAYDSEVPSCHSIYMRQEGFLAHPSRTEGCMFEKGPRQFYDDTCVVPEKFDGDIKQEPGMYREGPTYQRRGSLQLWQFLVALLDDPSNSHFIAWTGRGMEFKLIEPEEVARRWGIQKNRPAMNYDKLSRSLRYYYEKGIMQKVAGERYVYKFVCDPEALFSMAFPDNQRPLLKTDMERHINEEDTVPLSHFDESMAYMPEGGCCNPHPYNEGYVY
# Sequence of ELF1 (P32519 whole entry): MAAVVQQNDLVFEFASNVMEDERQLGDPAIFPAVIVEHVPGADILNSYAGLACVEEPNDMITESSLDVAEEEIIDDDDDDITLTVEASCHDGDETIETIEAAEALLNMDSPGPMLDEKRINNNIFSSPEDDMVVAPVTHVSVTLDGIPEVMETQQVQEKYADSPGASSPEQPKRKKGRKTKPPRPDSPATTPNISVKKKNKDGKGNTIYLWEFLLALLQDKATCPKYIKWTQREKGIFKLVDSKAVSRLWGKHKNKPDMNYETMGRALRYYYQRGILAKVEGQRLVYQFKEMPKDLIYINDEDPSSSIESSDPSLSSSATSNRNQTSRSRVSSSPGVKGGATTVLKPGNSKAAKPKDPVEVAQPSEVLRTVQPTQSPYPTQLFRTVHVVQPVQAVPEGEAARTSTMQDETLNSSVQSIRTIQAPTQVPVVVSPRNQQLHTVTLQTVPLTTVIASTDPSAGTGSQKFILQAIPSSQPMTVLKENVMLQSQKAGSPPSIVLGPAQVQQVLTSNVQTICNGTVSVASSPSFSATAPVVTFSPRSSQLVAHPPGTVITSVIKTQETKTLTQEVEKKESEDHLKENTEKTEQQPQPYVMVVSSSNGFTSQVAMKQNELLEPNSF
# Sequence of ETV5 (P41161 whole entry): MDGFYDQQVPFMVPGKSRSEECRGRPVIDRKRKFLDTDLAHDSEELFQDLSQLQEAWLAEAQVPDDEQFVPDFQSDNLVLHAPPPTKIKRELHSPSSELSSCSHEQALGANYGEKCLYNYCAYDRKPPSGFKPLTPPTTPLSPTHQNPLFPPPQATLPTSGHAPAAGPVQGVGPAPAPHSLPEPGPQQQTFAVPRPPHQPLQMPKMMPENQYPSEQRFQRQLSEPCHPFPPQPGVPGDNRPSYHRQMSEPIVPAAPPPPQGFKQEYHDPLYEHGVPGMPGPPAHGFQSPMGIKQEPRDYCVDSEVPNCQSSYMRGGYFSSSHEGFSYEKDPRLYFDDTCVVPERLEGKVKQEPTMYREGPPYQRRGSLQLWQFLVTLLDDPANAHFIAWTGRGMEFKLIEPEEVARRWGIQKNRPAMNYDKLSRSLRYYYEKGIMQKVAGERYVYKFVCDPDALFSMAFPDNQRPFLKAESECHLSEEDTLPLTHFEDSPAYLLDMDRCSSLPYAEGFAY
sequence,measurement,setting,value
GAACTC,binding signal,[1],"1.28 fold enrichment (6-mer frequency, TF over GST control)"
same,binding signal,[2],"1.22 fold enrichment (6-mer frequency, TF over GST control)"
same,binding signal,[3],"1.31 fold enrichment (6-mer frequency, TF over GST control)"
same,binding signal,[4],"1.26 fold enrichment (6-mer frequency, TF over GST control)"
same,binding signal,[5],"1.29 fold enrichment (6-mer frequency, TF over GST control)"
same,binding signal,[6],"1.28 fold enrichment (6-mer frequency, TF over GST control)"
same,binding signal,[7],"1.39 fold enrichment (6-mer frequency, TF over GST control)"
same,binding signal,[8],"1.28 fold enrichment (6-mer frequency, TF over GST control)"
same,binding signal,[9],"1.33 fold enrichment (6-mer frequency, TF over GST control)"
same,binding signal,[10],"1.28 fold enrichment (6-mer frequency, TF over GST control)"
same,binding signal,[11],"1.29 fold enrichment (6-mer frequency, TF over GST control)"
same,binding signal,[12],"1.25 fold enrichment (6-mer frequency, TF over GST control)"
same,binding signal,[13],"1.32 fold enrichment (6-mer frequency, TF over GST control)"
same,binding signal,[14],"1.26 fold enrichment (6-mer frequency, TF over GST control)"
same,binding signal,[15],"1.14 fold enrichment (6-mer frequency, TF over GST control)"
same,binding signal,[16],"1.1 fold enrichment (6-mer frequency, TF over GST control)"
same,binding signal,[17],"1.29 fold enrichment (6-mer frequency, TF over GST control)"
same,binding signal,[18],"1.02 fold enrichment (6-mer frequency, TF over GST control)"
same,binding signal,[19],"1.35 fold enrichment (6-mer frequency, TF over GST control)"
